# Calls of active or inactive are those of the source. Rule for the calls: active = hit-call score of the fitted dose curve at least 0.9, where 1 is the maximum; inactive = score below 0.9.
# Columns and labels:
# [1] = ATG_M_61_CIS: Attagene CIS-FACTORIAL HepG2 Assay for M61 Transcription Factor (Internal Marker) (AID 2282937); conditions: HepG2 Attagene CIS-FACTORIAL M61 internal marker reporter; actives raise or lower the signal
# Outline: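 Human liver HepG2, transient MRTU transfection (cis promoter elements), 24 h compound. Total RNA → oligo(dT) RT → PCR → FAM label → HpaI → CE. Internal background marker; bidirectional fitting, DMSO = baseline.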
# [2] = ATG_M_19_CIS: Attagene CIS-FACTORIAL HepG2 Assay for M19 Transcription Factor (Internal Marker) (AID 2282939); conditions: HepG2 Attagene CIS-FACTORIAL M19 internal marker reporter; actives raise or lower the signal
# Outline: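 Chemical-treated HepG2 (24 h) with MRTU constructs; reporter transcripts detected by fluorescent RT-PCR fragment analysis on capillary electrophoresis. Internal background marker, DMSO as baseline.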
# [3] = ATG_Ets_CIS: Attagene CIS-FACTORIAL HepG2 Assay for human Erythroblast Transformation Specific (ETS) (AID 2282941); conditions: HepG2 ETS cis-reporter transcription, actives raise or lower the signal
# Outline: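 HepG2 cells transiently transfected with cis-promoter reporter transcription units were dosed for 24 h; reporter mRNA was measured by RT-PCR, 6-FAM primer extension, HpaI digestion and capillary electrophoresis, with bidirectional fitting against DMSO baseline.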
# [4] = target: Hepatocyte nuclear factor 3-beta (Homo sapiens) (UniProt Q9Y261); assay: ATG_FoxA2_CIS: Attagene CIS-FACTORIAL HepG2 Assay for human Forkhead box A2 (FOXA2) (AID 2282942); conditions: HepG2 cis-reporter transcription factor activity, 24 h; actives raise or lower the signal
# Outline: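 Transient MRTU transfection of HepG2 liver cells; 24 h treatment; total RNA → oligo(dT) RT → PCR → FAM primer extension → HpaI cut → CE. Bidirectional fit vs DMSO.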
# [5] = ATG_FoxO_CIS: Attagene CIS-FACTORIAL HepG2 Assay for human Forkhead box O (FoxO) (AID 2282943); conditions: HepG2 Attagene cis-reporter, FoxO element, mRNA; actives raise or lower the signal
# Outline: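 Read-out: fluorescence of 6-FAM-labelled reporter cDNA fragments resolved by capillary electrophoresis. Transiently transfected HepG2 cells were dosed for 24 h; activity fitted in both directions relative to DMSO controls.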
# [6] = ATG_GATA_CIS: Attagene CIS-FACTORIAL HepG2 Assay for human GATA Binding Protein (AID 2282944); conditions: HepG2 GATA cis-element reporter, Attagene multiplex mRNA; actives raise or lower the signal
# Outline: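 Transfected cis-reporter HepG2 cells were treated with chemicals for 24 hours. Total RNA was then converted to cDNA, amplified with reporter-specific primers and analysed by fluorescent capillary electrophoresis, using DMSO-treated wells as baseline.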
# [7] = ATG_GLI_CIS: Attagene CIS-FACTORIAL HepG2 Assay for human Zinc Finger Protein GLI1 (AID 2282945); conditions: HepG2, Attagene cis-factorial reporter mRNA, GLI element; actives raise or lower the signal
# Outline: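 Transiently transfected HepG2 cells report endogenous transcription factor activity via cis-element-driven reporter units. After 24 h compound exposure, reporter mRNA was measured by RT-PCR with capillary electrophoresis; bidirectional fitting against DMSO baseline.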
# [8] = target: Bile acid receptor (Homo sapiens) (UniProt Q96RI1); assay: ATG_IR1_CIS: Attagene CIS-FACTORIAL HepG2 Assay for human Nuclear Receptor Subfamily 1 Group H Member 4 (NR1H4), IR1 submotif (AID 2282946); conditions: IR1 reporter transcription, actives raise or lower the signal
# Outline: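 HepG2 cells transiently transfected with multiple cis-promoter-driven reporter units to measure endogenous transcription factor activity; 24 h exposure. Reporter mRNA read by RT-PCR, FAM labelling, HpaI digestion and capillary electrophoresis. Bidirectional fit versus DMSO.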
# [9] = ATG_ISRE_CIS: Attagene CIS-FACTORIAL HepG2 Assay for human Interferon Regulatory Factor 1 (IRF1) binding to an Interferon-Stimulated Response Element (ISRE) (AID 2282948); conditions: HepG2 ISRE cis-reporter (Attagene), mRNA transcription readout; actives raise or lower the signal
# Outline: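 HepG2 cells transiently transfected with multiplexed cis-promoter reporter units; after 24 h compound exposure, reporter mRNA quantified by RT-PCR, FAM labelling, HpaI digestion and capillary electrophoresis. Bidirectional fit versus DMSO baseline.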
# [10] = ATG_M_32_CIS: Attagene CIS-FACTORIAL HepG2 Assay for M32 Transcription Factor (Internal Marker) (AID 2282949); conditions: HepG2 Attagene cis-factorial M32 reporter, mRNA; actives raise or lower the signal;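 note: background control marker of the multiplexed CIS panel rather than a real target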
# Outline: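 Internal background marker read-out: RT-PCR/capillary electrophoresis fluorescence of reporter transcripts from transiently transfected HepG2 cells after 24 h chemical exposure. Activity fitted bidirectionally relative to DMSO negative control.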
# [11] = target: Hypoxia-inducible factor 1-alpha (Homo sapiens) (UniProt Q16665); assay: ATG_HIF1a_CIS: Attagene CIS-FACTORIAL HepG2 Assay for human Hypoxia Inducible Factor 1 (HIF1A) (AID 2282951); conditions: HepG2 Attagene cis-factorial HIF1a reporter transcription; actives raise or lower the signal
# Outline: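 Transient MRTU transfection of human HepG2 liver cells, 24 h compound treatment, then total RNA isolation, oligo(dT) reverse transcription, PCR amplification, fluorescent labelling and capillary electrophoresis of reporter fragments. Gain or loss relative to DMSO.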
# [12] = target: Hepatocyte nuclear factor 6 (Homo sapiens) (UniProt Q9UBC0); assay: ATG_HNF6_CIS: Attagene CIS-FACTORIAL HepG2 Assay for human Hepatocyte Nuclear Factor 6 (HNF6) (AID 2282952); conditions: HepG2 Attagene cis-factorial HNF6 reporter transcription; actives raise or lower the signal
# Outline: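 Transiently transfected HepG2 cells expressing cis-regulated reporter transcription units were exposed to chemical for 24 h in a 24-well format. Reporter transcript abundance was determined by fluorescence capillary electrophoresis.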
# [13] = ATG_MRE_CIS: Attagene CIS-FACTORIAL HepG2 Assay for human Metal Responsive Element (MRE) (AID 2282954); conditions: HepG2 MRE cis-reporter transcription, Attagene multiplex; actives raise or lower the signal
# Outline: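 Fluorescent reporter fragments separated by capillary electrophoresis give mRNA induction for the MRE unit after 24 h treatment of transfected HepG2 cells. Endogenous transcription-factor activity is read; DMSO serves as negative control and baseline.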
# [14] = ATG_PBREM_CIS: Attagene CIS-FACTORIAL HepG2 Assay for human Phenobarbital-responsive Enhancer Module (PBREM) (AID 2282955); conditions: HepG2 PBREM cis-reporter, Attagene multiplexed transcription; actives raise or lower the signal
# Outline: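 Endogenous transcription factors in human liver HepG2 cells drive a PBREM cis-element reporter, whose transcript level after 24 h treatment is quantified by RT-PCR with capillary electrophoresis; activity fitted in both directions against DMSO.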
# [15] = ATG_EGR_CIS: Attagene CIS-FACTORIAL HepG2 Assay for human Early Growth Response 1 (EGR1) (AID 2282938); conditions: HepG2 Attagene CIS-FACTORIAL EGR reporter mRNA; actives raise or lower the signal
# Outline: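 Transient transfection of human HepG2 with multiple cis-regulated reporter units, chemical exposure 24 h, total RNA isolated. Reverse transcription, PCR, fluorescent labelling and capillary electrophoresis quantify reporter transcripts; activity fitted bidirectionally against DMSO.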
# [16] = ATG_GRE_CIS: Attagene CIS-FACTORIAL HepG2 Assay for human Glucocorticoid Response Elements (GRE) (AID 2282947); conditions: HepG2 GRE cis-reporter, Attagene multiplex mRNA; actives raise or lower the signal
# Outline: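 Endogenous transcription factor activity is read through cis-element reporter constructs transiently transfected into HepG2 cells. After 24 h treatment, labelled RT-PCR products are resolved by capillary electrophoresis; DMSO sets baseline for bidirectional curve fitting.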
# [17] = ATG_M_06_CIS: Attagene CIS-FACTORIAL HepG2 Assay for M06 Transcription Factor (Internal Marker) (AID 2282950); conditions: HepG2 Attagene CIS-FACTORIAL M06 internal marker reporter; actives raise or lower the signal
# Outline: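 Cells (HepG2, transiently carrying cis-driven reporter units) receive chemical for 24 h before RNA isolation. Reporter cDNA is PCR-amplified, FAM-labelled by primer extension, HpaI-digested and sized on a capillary analyser.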
# [18] = target: Heat shock factor protein 1 (Homo sapiens) (UniProt Q00613); assay: ATG_HSE_CIS: Attagene CIS-FACTORIAL HepG2 Assay for human Heat Shock Transcription Factor 1 (HSE) (AID 2282953); conditions: HepG2 HSE cis-reporter, Attagene RNA transcription; actives raise or lower the signal
# Outline: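 Liver-derived HepG2 cells carry transiently introduced multiple reporter units governed by cis promoters. Reporter RNA measured 24 h post-dose through reverse transcription, PCR amplification, fluorescent labelling and capillary electrophoresis, normalised to DMSO.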
# Sequence of Hypoxia-inducible factor 1-alpha (Homo sapiens) (Q16665 whole entry, looked up, the tested form may be a part): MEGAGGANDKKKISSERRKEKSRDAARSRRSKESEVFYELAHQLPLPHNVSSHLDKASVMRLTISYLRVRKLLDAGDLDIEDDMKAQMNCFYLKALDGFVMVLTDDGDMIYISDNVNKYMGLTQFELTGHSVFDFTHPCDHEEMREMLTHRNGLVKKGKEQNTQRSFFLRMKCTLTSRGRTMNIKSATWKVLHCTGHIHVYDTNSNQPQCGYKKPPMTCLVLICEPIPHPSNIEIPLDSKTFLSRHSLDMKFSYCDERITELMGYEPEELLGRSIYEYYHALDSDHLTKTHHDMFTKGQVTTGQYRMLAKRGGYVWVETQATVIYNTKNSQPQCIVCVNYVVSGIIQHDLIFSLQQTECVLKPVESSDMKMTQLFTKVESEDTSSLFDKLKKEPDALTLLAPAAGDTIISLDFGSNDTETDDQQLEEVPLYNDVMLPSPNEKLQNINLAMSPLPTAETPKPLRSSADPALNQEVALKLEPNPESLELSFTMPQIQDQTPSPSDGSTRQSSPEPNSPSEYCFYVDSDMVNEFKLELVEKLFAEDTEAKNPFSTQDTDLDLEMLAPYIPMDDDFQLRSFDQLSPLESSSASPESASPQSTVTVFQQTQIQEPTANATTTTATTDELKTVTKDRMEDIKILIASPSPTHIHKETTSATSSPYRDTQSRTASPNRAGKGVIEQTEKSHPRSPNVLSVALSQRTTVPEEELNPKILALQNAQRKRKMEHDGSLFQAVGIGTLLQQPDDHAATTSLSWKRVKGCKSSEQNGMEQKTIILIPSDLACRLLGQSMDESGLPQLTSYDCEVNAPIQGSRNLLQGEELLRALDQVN
# Sequence of Heat shock factor protein 1 (Homo sapiens) (Q00613 whole entry, looked up): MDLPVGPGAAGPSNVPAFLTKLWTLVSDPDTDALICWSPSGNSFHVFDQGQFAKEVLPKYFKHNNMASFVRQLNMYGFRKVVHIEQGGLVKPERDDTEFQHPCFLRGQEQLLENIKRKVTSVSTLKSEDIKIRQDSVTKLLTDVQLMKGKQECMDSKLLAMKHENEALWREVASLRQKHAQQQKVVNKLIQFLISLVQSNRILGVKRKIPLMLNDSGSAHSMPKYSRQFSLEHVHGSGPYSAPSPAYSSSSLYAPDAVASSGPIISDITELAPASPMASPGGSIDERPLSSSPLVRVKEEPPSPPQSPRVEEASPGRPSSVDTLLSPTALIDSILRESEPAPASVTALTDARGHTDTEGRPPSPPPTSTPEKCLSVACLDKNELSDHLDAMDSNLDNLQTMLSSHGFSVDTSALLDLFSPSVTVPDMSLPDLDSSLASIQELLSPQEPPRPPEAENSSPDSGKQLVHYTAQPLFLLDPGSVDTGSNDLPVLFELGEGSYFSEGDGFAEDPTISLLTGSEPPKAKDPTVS
# Sequence of Hepatocyte nuclear factor 6 (Homo sapiens) (Q9UBC0 whole entry, looked up): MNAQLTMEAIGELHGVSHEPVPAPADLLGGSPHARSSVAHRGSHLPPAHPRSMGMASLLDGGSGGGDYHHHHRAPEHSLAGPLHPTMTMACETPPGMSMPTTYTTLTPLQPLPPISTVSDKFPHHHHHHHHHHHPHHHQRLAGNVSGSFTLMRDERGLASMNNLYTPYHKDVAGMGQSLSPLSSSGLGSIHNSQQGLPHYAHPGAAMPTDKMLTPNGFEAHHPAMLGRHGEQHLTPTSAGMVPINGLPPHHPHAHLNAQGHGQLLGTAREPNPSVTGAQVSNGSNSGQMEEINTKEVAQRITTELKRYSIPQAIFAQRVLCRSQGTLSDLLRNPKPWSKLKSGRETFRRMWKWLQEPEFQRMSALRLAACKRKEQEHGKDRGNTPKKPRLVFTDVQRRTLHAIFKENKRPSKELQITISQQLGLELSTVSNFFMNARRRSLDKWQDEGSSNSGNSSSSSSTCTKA
# Sequence of Bile acid receptor (Homo sapiens) (Q96RI1 whole entry, looked up): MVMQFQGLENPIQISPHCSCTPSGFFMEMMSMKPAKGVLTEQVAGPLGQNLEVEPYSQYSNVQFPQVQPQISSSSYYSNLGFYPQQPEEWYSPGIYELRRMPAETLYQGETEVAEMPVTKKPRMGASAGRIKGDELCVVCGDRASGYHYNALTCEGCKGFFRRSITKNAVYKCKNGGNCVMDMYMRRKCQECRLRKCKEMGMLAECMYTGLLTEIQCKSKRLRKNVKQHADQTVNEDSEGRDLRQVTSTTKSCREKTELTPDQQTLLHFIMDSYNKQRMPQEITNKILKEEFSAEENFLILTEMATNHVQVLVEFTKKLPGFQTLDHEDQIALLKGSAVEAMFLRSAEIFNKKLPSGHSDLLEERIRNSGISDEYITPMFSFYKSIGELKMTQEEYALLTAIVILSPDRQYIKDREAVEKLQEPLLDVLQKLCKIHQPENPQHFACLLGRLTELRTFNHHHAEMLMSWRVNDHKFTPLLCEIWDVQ
# Sequence of Hepatocyte nuclear factor 3-beta (Homo sapiens) (Q9Y261 whole entry, looked up): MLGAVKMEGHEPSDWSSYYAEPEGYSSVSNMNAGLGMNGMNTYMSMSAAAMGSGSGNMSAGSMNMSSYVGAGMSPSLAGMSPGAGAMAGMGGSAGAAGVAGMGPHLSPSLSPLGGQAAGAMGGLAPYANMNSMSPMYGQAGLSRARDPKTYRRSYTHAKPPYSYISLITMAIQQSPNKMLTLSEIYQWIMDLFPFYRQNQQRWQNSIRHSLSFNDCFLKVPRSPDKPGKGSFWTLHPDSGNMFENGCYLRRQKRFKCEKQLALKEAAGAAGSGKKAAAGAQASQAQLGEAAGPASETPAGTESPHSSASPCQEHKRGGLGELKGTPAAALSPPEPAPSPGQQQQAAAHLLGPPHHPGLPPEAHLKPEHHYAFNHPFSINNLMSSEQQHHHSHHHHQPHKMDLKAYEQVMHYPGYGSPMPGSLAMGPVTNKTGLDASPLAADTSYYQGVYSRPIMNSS
structure (smiles),measurement,setting,value
C=Cc1ccc(C(C)(C)C)cc1,outcome,[1],inactive
same,outcome,[2],inactive
same,outcome,[3],inactive
same,outcome,[4],inactive
same,outcome,[5],inactive
same,outcome,[6],inactive
same,outcome,[7],inactive
same,outcome,[8],inactive
same,outcome,[9],inactive
same,outcome,[10],inactive
same,outcome,[11],inactive
same,outcome,[12],inactive
same,outcome,[13],inactive
same,outcome,[14],inactive
CC1=CC[C@@]23C[C@@H]1C(C)(C)[C@@H]2CC[C@H]3C,outcome,[1],inactive
same,outcome,[15],inactive
same,outcome,[2],inactive
same,outcome,[4],inactive
same,AC50,[5],157 µM (active)
same,outcome,[6],inactive
same,outcome,[7],inactive
same,outcome,[16],inactive
same,outcome,[9],inactive
same,outcome,[10],inactive
same,outcome,[17],inactive
same,outcome,[11],inactive
same,outcome,[12],inactive
same,outcome,[18],inactive
same,outcome,[13],inactive
same,outcome,[14],inactive
COc1ccc(COC(C)=O)cc1,outcome,[1],inactive
same,outcome,[15],inactive
same,outcome,[2],inactive
same,outcome,[3],inactive
same,outcome,[4],inactive
same,outcome,[5],inactive
same,outcome,[6],inactive
same,outcome,[7],inactive
same,outcome,[8],inactive
same,outcome,[9],inactive
same,outcome,[10],inactive
same,outcome,[17],inactive
same,outcome,[11],inactive
same,outcome,[12],inactive
same,outcome,[18],inactive
same,outcome,[13],inactive
same,outcome,[14],inactive
O=C(O)CCCCCCCCC(=O)O,outcome,[1],inactive
same,outcome,[15],inactive
same,outcome,[2],inactive
same,outcome,[3],inactive
same,outcome,[4],inactive
same,outcome,[5],inactive
same,outcome,[6],inactive
same,outcome,[7],inactive
same,outcome,[8],inactive
same,outcome,[9],inactive
same,outcome,[10],inactive
same,outcome,[17],inactive
same,outcome,[11],inactive
same,outcome,[18],inactive
same,outcome,[13],inactive
same,outcome,[14],inactive
N#Cc1ccc(CC(=O)c2cccc(C(F)(F)F)c2)cc1,outcome,[1],inactive
same,outcome,[15],inactive
same,outcome,[2],inactive
same,outcome,[3],inactive
same,outcome,[4],inactive
same,outcome,[5],inactive
same,outcome,[6],inactive
same,outcome,[7],inactive
same,outcome,[16],inactive
same,outcome,[9],inactive
same,outcome,[10],inactive
same,outcome,[17],inactive
same,outcome,[12],inactive
same,AC50,[18],150 µM (active)
same,AC50,[13],100 µM (active)
same,outcome,[14],inactive
CC1C2CC(CC2C2CCCC(O)C2)C1(C)C (stereo unspecified),outcome,[1],inactive
same,outcome,[15],inactive
same,outcome,[2],inactive
same,outcome,[3],inactive
same,outcome,[5],inactive
same,outcome,[6],inactive
same,outcome,[7],inactive
same,outcome,[8],inactive
same,outcome,[16],inactive
same,outcome,[9],inactive
same,outcome,[10],inactive
same,outcome,[17],inactive
same,outcome,[11],inactive
same,outcome,[12],inactive
same,outcome,[18],inactive
CCCCCCCCSCCO,outcome,[1],inactive
same,outcome,[15],inactive
same,outcome,[2],inactive
same,outcome,[4],inactive
same,outcome,[5],inactive
same,outcome,[6],inactive
same,outcome,[7],inactive
same,AC50,[8],151 µM (active)
same,outcome,[16],inactive
same,outcome,[9],inactive
same,outcome,[10],inactive
same,outcome,[17],inactive
same,outcome,[11],inactive
same,outcome,[12],inactive
same,AC50,[13],153 µM (active)
same,outcome,[14],inactive
O=C(O)c1ccc(O)cc1,outcome,[1],inactive
same,outcome,[2],inactive
same,outcome,[3],inactive
same,outcome,[4],inactive
same,outcome,[5],inactive
same,outcome,[6],inactive
same,outcome,[7],inactive
same,outcome,[8],inactive
same,outcome,[16],inactive
same,outcome,[9],inactive
same,outcome,[10],inactive
same,outcome,[17],inactive
same,outcome,[11],inactive
same,outcome,[12],inactive
same,outcome,[13],inactive
same,outcome,[14],inactive
